# From the supplement of paper PMC6555819
# Experiments:
# Assay in all cases: PBM binding z-score (relative to random genomic background probes); higher = stronger binding; sequences stand for … in GC…GCGATTGACAGCGTAGAATGAAGG
# [1] = test system: FXR:RXRa (NR concentration 270 nM, RXRa partner concentration 90 nM)
# Procedure, shortened: (§1)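 Binding buffer was PBS pH 7.4 with 2% milk, 0.02% Triton X-100, 1 mM DTT, 0.2 mg/mL BSA and 0.4 mg/ml salmon testes DNA. In it, ligand-free nuclear receptor dimers were incubated 1 h on custom Agilent 4×180K protein-binding microarrays carrying double-stranded probes. Antibodies against each partner (one per run) detected binding, and z-scores were calculated against random background probes after regression normalization of scanned fluorescence.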
# [2] = test system: LXRa:RXRa (NR concentration 270 nM, RXRa partner concentration 90 nM)
# Procedure, shortened: as §1
# [3] = test system: LXRa homodimer (NR concentration 270 nM)
# Procedure, shortened: as §1
# [4] = test system: LXRb:RXRa (NR concentration 270 nM, RXRa partner concentration 90 nM)
# Procedure, shortened: as §1
# [5] = test system: LXRb homodimer (NR concentration 270 nM)
# Procedure, shortened: as §1
# [6] = test system: PPARa:RXRa (NR concentration 270 nM, RXRa partner concentration 90 nM)
# Procedure, shortened: as §1
# [7] = test system: PPARg:RXRa (NR concentration 180 nM, RXRa partner concentration 90 nM)
# Procedure, shortened: as §1
# [8] = test system: PPARg:RXRa 270nM:90nM, anti-RXR (NR concentration 270 nM, RXRa partner concentration 90 nM)
# Procedure, shortened: as §1
# [9] = test system: PPARg:RXRa 30nM:10nM, anti-RXR (NR concentration 30 nM, RXRa partner concentration 10 nM)
# Procedure, shortened: as §1
# [10] = test system: PPARg:RXRa 90nM:30nM, anti-RXR (NR concentration 90 nM, RXRa partner concentration 30 nM)
# Procedure, shortened: as §1
# [11] = test system: PPARg:RXRa DBDmut IVT, anti-RXR (DBD mutation: RXRa K156A/R161A, NR concentration 270 nM, RXRa partner concentration 90 nM)
# Procedure, shortened: as §1
# [12] = test system: PPARg:RXRa IVT, anti-PPARg (NR concentration 270 nM, RXRa partner concentration 90 nM)
# Procedure, shortened: as §1
# [13] = test system: PPARg DBDmut:RXRa IVT, anti-PPARg (DBD mutation: PPARg1 K132A/R137A, NR concentration 270 nM, RXRa partner concentration 90 nM)
# Procedure, shortened: as §1
# [14] = test system: PPARg DBDmut IVT, anti-PPARg (DBD mutation: PPARg1 K132A/R137A, NR concentration 270 nM)
# Procedure, shortened: as §1
# [15] = test system: PPARg homodimer (NR concentration 180 nM)
# Procedure, shortened: as §1
# [16] = test system: PXR:RXRa (NR concentration 270 nM, RXRa partner concentration 90 nM)
# Procedure, shortened: as §1
# [17] = test system: PXR homodimer (NR concentration 270 nM)
# Procedure, shortened: as §1
# [18] = test system: RARa:RXR (NR concentration 270 nM, RXRa partner concentration 90 nM)
# Procedure, shortened: as §1
# [19] = test system: RARa homodimer (NR concentration 270 nM)
# Procedure, shortened: as §1
# [20] = test system: RARb:RXRa (NR concentration 270 nM, RXRa partner concentration 90 nM)
# Procedure, shortened: as §1
Sequence,PBM binding z-score [1],PBM binding z-score [2],PBM binding z-score [3],PBM binding z-score [4],PBM binding z-score [5],PBM binding z-score [6],PBM binding z-score [7],PBM binding z-score [8],PBM binding z-score [9],PBM binding z-score [10],PBM binding z-score [11],PBM binding z-score [12],PBM binding z-score [13],PBM binding z-score [14],PBM binding z-score [15],PBM binding z-score [16],PBM binding z-score [17],PBM binding z-score [18],PBM binding z-score [19],PBM binding z-score [20]
GTACCAAGGTCAATAGGTCGTTGATGAGTAGGCG,6.19,4.5,0.864,3.74,0.614,5.37,5.15,5.05,2.14,4.13,2.92,4.42,-0.00557,0.159,2.8,4.09,0.916,4.91,0.768,5.2
ATATGTAGGTTAGCTGGGGGCATTCAGACTAGGC,0.978,3.73,0.963,4.51,9.63,4.09,4.83,4.61,2.3,3.72,6.79,6.14,4.18,5.68,1.96,4.39,1.88,2.5,1.27,2.25
TGAATAAGGTTATAAGATCAGGGAACGTTGCAAA,1.45,1.38,0.228,1.24,-0.00633,2.31,0.925,1.57,1.06,1.53,0.667,1.08,1.27,0.778,0.811,0.858,-0.117,1.6,0.729,1.67
TGAATGAGGTTATAAGATCCGGGAACGTTGCAAA,1.15,1.21,-0.3,0.909,-0.0595,2.45,1.01,1.33,0.723,1.15,1.11,1.48,1.46,0.366,0.364,0.692,-0.0533,1.28,-0.21,1.14
TCGAGTAGGTTAGGGGCATTCATAATGGCGTCGA,0.0373,0.369,0.0659,0.931,-0.211,1.4,1.06,2.19,1.35,1.98,2.14,1.72,-0.476,-0.145,0.584,0.584,0.233,0.705,0.173,1.07
TCTTGGAGATCAAAGGTTAAGAAAGCCGAAGCCT,2.17,2.17,-0.196,2.2,-0.93,4.34,5.56,6.62,5.5,7,1.05,2.18,-0.186,-0.682,0.267,2.44,-0.521,3.89,-0.387,1.9
CTCGAAAGGTCGCTTGAGGTGAGTATACGGATAA,4.18,3.88,-0.291,2.68,-0.203,4.15,2.15,2.92,0.841,1.64,0.887,1.84,-0.0758,0.0176,1.47,4.26,0.207,3.93,0.149,3.61
TCTGCTAGGTCAACGATGGTCTGCTAATCTGCTA,2.95,2.1,-0.371,1.35,0.041,2.92,1.92,2.64,1.66,2.11,3.96,3.88,0.46,1.25,0.811,0.995,-0.719,2,-0.907,3.83
CAAACTAGCTCACCGGAAGGTCAAAGTCCGCATG,2.99,3.06,3.46,3.43,1.02,3.16,0.628,1.58,0.364,0.774,0.993,1.36,-0.25,0.542,2.25,3.37,1.23,3.64,0.685,3.17
AATACAGGGTCACTAAGCCAGAGTAGGTACGAAT,6.17,4.69,0.732,3.96,0.99,5.51,6.22,5.26,2.31,3.83,3.03,4.56,1.91,0.89,2.06,3.23,0.477,4.15,0.677,4.17
TCTTGTAGATCAAAGGTGAAGAAAGCCGAAGCCT,0.848,1.05,-0.533,0.994,-0.372,4.04,7.41,7.96,7.36,9.05,2.96,3.53,-0.0532,0.112,0.161,0.885,-0.554,1.86,-0.538,1.49
TAGCCTAGGTCATGCGGGCGAGTATAGTGTCGGC,3.79,2.5,0.369,1.21,-0.906,3.32,2.45,2.08,-0.413,1.37,1.54,2.78,-0.28,-1,0.366,0.704,-0.37,1.97,-0.358,3.54
ATCGAAAGGTCGTGAGGTGAGTATCCAGAAAGGC,5.07,4.11,0.195,3.04,0.388,4.97,4.11,4.31,1.14,2.9,0.293,2.48,1.2,1.27,1.41,3.13,0.135,4.25,0.545,3.93
CCTACTGGGCCATTCACAGGTCATTGATCATATG,0.864,2.27,4.05,2.21,-0.0927,2.62,1.27,2.04,0.468,1.3,4.38,4.07,0.164,0.233,1.37,2.11,0.599,2.4,0.567,2.03
